Nine compounds from PubChem BioAssay (NCI) can be followed below.

About 83,000 compounds went through this panel and 20% of them were active in at least one assay; those are over-represented in the sample as a whole.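 Single-concentration screen, 48 h exposure, 96-well plates. Endpoint: percent growth. Below 10 = active.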 Unmarked numbers belong to inactive results. Activity calls are given as the source filed them.

Assay in all cases: NCI-60 one-dose screen, 48 h (100 = growth as untreated, 0 = no growth, -100 = all killed)
Common to all, as to settings: 10 µM unless noted

For assay [1], the system named is NCI-H23 lung.
Assay [2] deals with NCI-H226 lung.
For assay [3], the system named is NCI-H322M lung.
Assay [4] deals with NCI-H460 lung.
The subject of assay [5] is HOP-92 NSCLC.
The subject of assay [6] is NCI-H522 lung.
The test system of assay [7] is A549/ATCC NSCLC.
The subject of assay [8] is 786-0 renal.
Assay [9] relates to COLO 205 colon.
Assay [10] concerns DU-145 prostate.
For assay [11], the system named is K-562 leukemia.
Assay [12] relates to MALME-3M melanoma.
The subject of assay [13] is MDA-MB-231 breast.
Assay [14] concerns RXF 393 renal.
The test system of assay [15] is SF-268 CNS.
The subject of assay [16] is SF-295 CNS.
The subject of assay [17] is SF-539 CNS.
For assay [18], the system named is UACC-257 melanoma.
Assay [19] deals with M14 melanoma.

Turning to `O=C1CCC(NC(=S)Nc2ccccc2)N1` (stereo not given), the growth in assay [1] is 91.2%; in assay [2], 103%; in [3], 99.5%; in assay [4], 115%; in [5] it was 102%; in [6], 92.8%. The growth in [7] is 101%; in assay [8], 105%; in assay [9], 120%; in assay [10], 112%; in [11], 97.5%; in assay [12] it was 99.6%. The growth in assay [13] was 109%; in [14] it was 117%; in assay [15], 104%; in assay [16], 110%; in assay [17], 105%; in assay [18] it was 104%. The growth in [19] is 110%.

As for `COc1ccc(-c2cnc(N)nc2-c2ccc(OC)cc2O)cc1`, the growth was 92.5% in assay [1]; 99.8% in assay [2]; 90.4% in assay [3]; 89.8% in [4]; 57.8% in [5]; 79.6% in [6]. For the same compound, the growth in [7] was 93.1%; in [8] it was 90%; in assay [9], 113%; in assay [10], 99.2%; in assay [11] it was 80.4%; in assay [12], 126%. Besides, the growth was 99.4% in assay [13]; 107% in assay [15]; 101% in [16]; 88.1% in [17]; 112% in [18]; 109% in assay [19].

`COc1ccc(Nn2c(SCC(=O)Nc3nc(-c4ccc(Cl)cc4)cs3)nc(C)c2C)cc1`: the growth in assay [1] was 31.9%; in [2], 60.5%; in assay [3] it was 112%; in assay [4], 39.3%; in [5], 38.6%; in assay [6], 66.2%. The growth in assay [7] is 44%; in [8], 59.5%; in [9] it was 77.5%; in [10] it was 79.6%; in [11], 26.9%; in assay [12] it was 99.1%. In addition, the growth in assay [13] is 79.7%; in [15], 66.1%; in assay [16], 43.9%; in assay [17], 79.1%; in assay [18] it was 48.9%; in assay [19], 62.5%.

For `COc1cc(/C=N/NC(=O)c2ccccc2Nc2cccc(C(F)(F)F)c2)ccc1O`, the growth is 91.5% in assay [1]; 88.3% in assay [2]; 103% in assay [3]; 100% in [4]; 81.9% in assay [6]; 100% in [7]. Moreover, the growth in assay [8] is 75.7%; in assay [9], 106%; in assay [10], 89.7%; in assay [11] it was 77.9%; in assay [12], 106%; in assay [13], 71.6%. For the same compound, the growth in assay [15] is 81.5%; in assay [16], 93.5%; in assay [17] it was 105%; in assay [18], 23.8%; in assay [19] it was 73.9%.

As to `CC(C)CCSc1nc(NNC(N)=O)c(C#N)c(-c2ccccc2)n1`, the growth in assay [1] is 91.3%; in [2] it was 96.6%; in [3], 106%; in [4], 112%; in assay [5] it was 86.1%; in assay [6], 97.4%. Besides, the growth in assay [7] is 106%; in assay [8], 75.2%; in [9], 121%; in assay [10] it was 117%; in [11] it was 99.2%; in [12], 99.7%. The growth is 99.6% in [13]; 101% in [15]; 96.9% in [16]; 94.8% in assay [17]; 102% in assay [18]; 71.7% in assay [19].

With `O=S(=O)(NCCCNc1nccc(-c2c(-c3ccc(F)c(O)c3)nc3sccn23)n1)c1ccc(F)cc1`, the growth in assay [1] is 2.45% (active); in [2], 11%; in assay [3], 5.97% (active); in assay [4], 6.31% (active); in assay [5], 6.16% (active); in [6] it was -9.08% (active). Besides, the growth in [7] is 10.2%; in assay [8], 14.1%; in [9], 11.5%; in assay [10] it was 11.5%; in assay [11], 3.41% (active); in [12], -14.7% (active). The growth in assay [13] was -23.1% (active); in assay [15], 9.56% (active); in [16] it was -12.1% (active); in assay [17], 18.5%; in [18], -10% (active); in assay [19], 6.75% (active).

Regarding `S=c1[nH]cccc1-c1nnc2n1Nc1nc3ccc(Cl)cc3cc1CS2`, the growth is 92% in [1]; 94.9% in assay [2]; 103% in assay [3]; 102% in assay [4]; 82.6% in [6]; 107% in [7]. Besides, the growth is 98.8% in [8]; 122% in assay [9]; 117% in assay [10]; 97.5% in assay [11]; 110% in [12]; 89.9% in [13]. For the same compound, the growth was 101% in assay [15]; 98.5% in assay [16]; 97.7% in assay [17]; 102% in assay [18]; 98.6% in assay [19].

Take `O=C1NC(=S)NC(=O)C1=Cc1cccc(C=C2C(=O)NC(=S)NC2=O)c1`: the growth was 102% in [1]; 98.8% in assay [2]; 110% in assay [3]; 104% in [4]; 116% in assay [5]; 93.1% in assay [6]. The growth is 108% in [7]; 12.2% in [8]; 113% in [9]; 110% in assay [10]; 102% in [11]; 109% in [12]. For the same compound, the growth in [13] is 108%; in assay [15], 103%; in assay [16] it was 108%; in assay [17], 99.9%; in assay [18] it was 102%.

Regarding `c1ccc(-c2nn(-c3ccccc3)[n+](-c3cccc4ccccc34)n2)cc1`, the growth in assay [1] is 1.91% (active); in assay [2], 26.9%; in [3] it was 42.2%; in [4], 1.82% (active); in assay [5] it was -13.2% (active); in [6], -8.34% (active). Further, the growth was 42.5% in assay [8]; 3.41% (active) in [9]; 29.1% in [10]; 8.3% (active) in [11]; -38.7% (active) in assay [12]; 31.5% in assay [13]. Moreover, the growth in assay [14] is 30.8%; in assay [15], 26.4%; in assay [16], 16.8%; in assay [17], 25.6%; in assay [18] it was 17.5%; in assay [19], 27.6%.
